Experimental data taken from PubChem BioAssay (NCI).
Compounds without any hit were thinned out: in the full panel of roughly 79,000, 15% have a hit. Active and inactive are the calls of the source. Cut-off read from the data, not from the text of the source: active = growth inhibition above about 70%; inactive = the rest.

Assays:
[1] = NCI Yeast Anticancer Drug Screen. Data for the rad52 strain (AID 147);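 note: 0% = growth of vehicle-treated control cultures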; settings: S. cerevisiae rad52 mutant growth inhibition, active compounds read high
In short: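 Vehicle-treated cultures served as the reference for growth inhibition of compound-exposed yeast bearing a DNA repair mutation.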

[2] = NCI Yeast Anticancer Drug Screen. Data for the wt1 strain (AID 149);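 note: 0% = growth of vehicle-treated wt1 cultures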; settings: S. cerevisiae wt1 strain (SPY 50644) growth inhibition, active compounds read high
In short: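 Growth inhibition read against vehicle controls after compound exposure of the wt1 yeast strain.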

[3] = NCI Yeast Anticancer Drug Screen. Data for the rad50EPP+ strain (AID 151);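 note: 0% = growth of vehicle-treated control cultures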; settings: S. cerevisiae rad50 mutant strain, active compounds read high
In short: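 In this screen, rad50EPP+ yeast were exposed to compounds. Growth inhibition was scored against vehicle-treated controls.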

[4] = NCI Yeast Anticancer Drug Screen. Data for the mgt1 strain (AID 153); settings: S. cerevisiae mgt1 mutant growth inhibition, active compounds read high
In short: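 mgt1 strain exposed; growth vs vehicle control recorded as inhibition.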

[5] = NCI Yeast Anticancer Drug Screen. Data for the rad50 strain (AID 155);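 note: 0% = growth of vehicle-only cultures of the same strain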; settings: S. cerevisiae rad50 strain growth inhibition, active compounds read high
In short: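 Readout: growth inhibition relative to vehicle-treated cultures. Compound exposure was carried out in a genetically defined yeast strain deficient in DNA damage repair.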

[6] = NCI Yeast Anticancer Drug Screen. Data for the mec2-1 strain (AID 157); settings: S. cerevisiae mec2-1 strain, active compounds read high
In short: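 Vehicle-treated cultures served as reference for growth inhibition of compound-exposed mec2-1 yeast.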

[7] = NCI Yeast Anticancer Drug Screen. Data for the rad14 strain (AID 159);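 note: 0% = growth of vehicle-treated control cultures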; settings: S. cerevisiae rad14 strain growth inhibition, active compounds read high
In short: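 Growth inhibition vs vehicle controls; genetically altered yeast strain (DNA damage repair defect) treated with test compounds.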

[8] = NCI Yeast Anticancer Drug Screen. Data for the sgs1 mgt1 strain (AID 161);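 note: 0% = growth of cultures given vehicle only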; settings: S. cerevisiae sgs1 mgt1 strain, active compounds read high
In short: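 Test agents were incubated with a DNA-repair-mutant yeast strain. Growth was then read and compared against vehicle-treated controls.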

[9] = NCI Yeast Anticancer Drug Screen. Data for the CLN2oe strain (AID 163);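 note: 0% = growth of vehicle-only control cultures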; settings: S. cerevisiae CLN2oe strain, active compounds read high
In short: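 Inhibition relative to vehicle-treated yeast is reported. Cells: strain with genetic alteration in cell-cycle control, grown with compound.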

[10] = NCI Yeast Anticancer Drug Screen. Data for the cln2 rad14 strain (AID 165);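 note: 0% = growth equal to vehicle treated cultures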; settings: S. cerevisiae cln2 rad14 strain, active compounds read high
In short: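 Each compound was tested on cln2 rad14 yeast. Inhibition of growth was calculated against vehicle-exposed controls.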

[11] = NCI Yeast Anticancer Drug Screen. Data for the bub3 strain (AID 167); settings: S. cerevisiae bub3 mutant strain, active compounds read high
In short: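 Readout: yeast growth inhibition, expressed relative to vehicle-only wells. The test organism is a mutant strain from a panel with lesions in DNA repair or checkpoint genes.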

[12] = NCI Yeast Anticancer Drug Screen. Data for the wt2 strain (AID 169);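 note: 0% = growth of vehicle-treated yeast cultures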; settings: S. cerevisiae wt2 strain growth inhibition, active compounds read high
In short: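 Inhibition of yeast growth was determined after compound treatment, normalised to controls receiving only vehicle.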

[13] = NCI Yeast Anticancer Drug Screen. Data for the mlh1 strain (AID 171);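 note: 0% = growth of vehicle-treated control cultures of the same strain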; settings: S. cerevisiae mlh1 strain growth inhibition, active compounds read high
In short: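 Vehicle-normalised growth inhibition of a repair- or checkpoint-altered yeast strain following compound treatment.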

[14] = NCI Yeast Anticancer Drug Screen. Data for the sgs1 strain (AID 173);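 note: 0% = growth of vehicle-only control cultures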; settings: S. cerevisiae sgs1 mutant, active compounds read high
In short: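 Screen format: yeast with repair or checkpoint alterations, compound exposure, growth read relative to vehicle.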

[15] = NCI Yeast Anticancer Drug Screen. Data for the mlh1 rad18 strain (AID 175); settings: S. cerevisiae mlh1 rad18 strain growth inhibition, active compounds read high
In short: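 Vehicle-treated cultures served as the reference for growth inhibition in a yeast strain carrying DNA damage repair alterations exposed to each compound.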

[16] = NCI Yeast Anticancer Drug Screen. Data for the rad18 strain (AID 177); settings: S. cerevisiae rad18 mutant growth inhibition, active compounds read high
In short: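 Test articles were incubated with altered yeast defective in DNA damage repair. Results are given as inhibition of growth versus vehicle.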

[17] = at 5.0 µM (retest, dose inferred, filed as 0.5)
[18] = at 50.0 µM (retest, dose inferred, filed as 5.0)

Measured: growth inhibition

CN(C)c1ccc(C2CC(C)(O)Oc3cc4c(cc32)OCO4)cc1 (stereo unspecified)
inactive: [1]; at 1.2 µM -1% | [1]; at 3.7 µM -1% | [1]; at 11.0 µM 10% | [1]; at 33.0 µM 28% | [2]; at 1.2 µM 0% | [2]; at 3.7 µM 5% | [2]; at 11.0 µM 1% | [2]; at 33.0 µM 1% | [2]; at 100.0 µM 7% | [3]; at 1.2 µM 2% | [3]; at 3.7 µM 4% | [3]; at 11.0 µM 20% | [3]; at 33.0 µM 36% | [3]; at 100.0 µM 59% | [4]; at 1.2 µM -2% | [4]; at 3.7 µM -3% | [4]; at 11.0 µM 0% | [4]; at 33.0 µM 4% | [4]; at 100.0 µM 48% | [5]; at 1.2 µM -1% | [5]; at 3.7 µM -2% | [5]; [17] 10% | [5]; at 11.0 µM 5% | [5]; at 33.0 µM 12% | [5]; at 50.0 µM 24.6% | [5]; at 100.0 µM 40% | [6]; at 1.2 µM -6% | [6]; at 3.7 µM 0% | [6]; [17] -20% | [6]; at 11.0 µM 2% | [6]; at 33.0 µM 4% | [6]; [18] 12% | [6]; at 50.0 µM 14.3% | [6]; at 100.0 µM 29% | [7]; at 1.2 µM -1% | [7]; at 3.7 µM 1% | [7]; at 11.0 µM 9% | [7]; at 33.0 µM 27% | [7]; at 100.0 µM 58% | [8]; [17] 2% | [8]; at 50.0 µM 34.7% | [9]; at 1.2 µM -5% | [9]; at 3.7 µM -16% | [9]; at 11.0 µM 4% | [9]; at 33.0 µM -3% | [9]; at 100.0 µM 16% | [10]; [17] 1% | [10]; [18] 37% | [10]; at 50.0 µM 21.3% | [11]; at 1.2 µM -5% | [11]; at 3.7 µM -3% | [11]; [17] 18% | [11]; at 11.0 µM 3% | [11]; at 33.0 µM 10% | [11]; at 50.0 µM 27.9% | [11]; at 100.0 µM 16% | [12]; at 1.2 µM -1% | [12]; at 3.7 µM -2% | [12]; at 11.0 µM -1% | [12]; at 33.0 µM 7% | [12]; at 100.0 µM 46% | [13]; at 1.2 µM -3% | [13]; at 3.7 µM 0% | [13]; at 11.0 µM 2% | [13]; at 33.0 µM 11% | [13]; at 100.0 µM 41% | [14]; at 1.2 µM -1% | [14]; at 3.7 µM 7% | [14]; at 11.0 µM 23% | [14]; at 33.0 µM 55% | [15]; [17] 23% | [15]; at 50.0 µM 43.5% | [16]; at 1.2 µM 24% | [16]; at 3.7 µM 57%
active: [1]; at 100.0 µM 70% | [5]; [18] 77% | [8]; [18] 83% | [11]; [18] 79% | [14]; at 100.0 µM 87% | [15]; [18] 93% | [16]; at 11.0 µM 89% | [16]; at 33.0 µM 92% | [16]; at 100.0 µM 95%

CCOC(=N)c1ccc(O)c(OC)c1
inactive: [1]; at 1.2 µM -1% | [1]; at 3.7 µM 0% | [1]; at 11.0 µM 0% | [1]; at 33.0 µM 0% | [1]; at 100.0 µM -2% | [2]; at 1.2 µM -3% | [2]; at 3.7 µM -2% | [2]; at 11.0 µM -3% | [2]; at 33.0 µM -1% | [2]; at 100.0 µM -3% | [3]; at 1.2 µM -3% | [3]; at 3.7 µM -4% | [3]; at 11.0 µM -6% | [3]; at 33.0 µM -3% | [3]; at 100.0 µM 1% | [4]; at 1.2 µM -2% | [4]; at 3.7 µM -1% | [4]; at 11.0 µM -2% | [4]; at 33.0 µM -2% | [4]; at 100.0 µM -2% | [5]; at 1.2 µM -1% | [5]; at 3.7 µM 16% | [5]; [17] -2% | [5]; at 11.0 µM 11% | [5]; at 33.0 µM -1% | [5]; [18] -4% | [5]; at 50.0 µM 2% | [5]; at 100.0 µM 2% | [6]; at 1.2 µM 0% | [6]; at 3.7 µM 2% | [6]; [17] -42% | [6]; at 11.0 µM 2% | [6]; at 33.0 µM 3% | [6]; [18] -3% | [6]; at 50.0 µM -9% | [6]; at 100.0 µM 2% | [7]; at 1.2 µM -2% | [7]; at 3.7 µM -6% | [7]; at 11.0 µM -19% | [7]; at 33.0 µM -4% | [7]; at 100.0 µM -1% | [8]; [17] 0% | [8]; [18] -4% | [8]; at 50.0 µM -2.6% | [9]; at 1.2 µM -2% | [9]; at 3.7 µM -5% | [9]; at 11.0 µM 1% | [9]; at 33.0 µM -3% | [9]; at 100.0 µM -1% | [10]; [17] 2% | [10]; [18] 0% | [10]; at 50.0 µM -39.2% | [11]; at 1.2 µM 7% | [11]; at 3.7 µM 17% | [11]; [17] 30% | [11]; at 11.0 µM 48% | [11]; at 33.0 µM 66% | [12]; at 1.2 µM -3% | [12]; at 3.7 µM 6% | [12]; at 11.0 µM -3% | [12]; at 33.0 µM -1% | [12]; at 100.0 µM -2% | [13]; at 1.2 µM -2% | [13]; at 3.7 µM -3% | [13]; at 11.0 µM -2% | [13]; at 33.0 µM 1% | [13]; at 100.0 µM 1% | [14]; at 1.2 µM -3% | [14]; at 3.7 µM -5% | [14]; at 11.0 µM -4% | [14]; at 33.0 µM -3% | [14]; at 100.0 µM 3% | [15]; [17] -1% | [15]; [18] -3% | [15]; at 50.0 µM 17.4% | [16]; at 1.2 µM -1% | [16]; at 3.7 µM -3% | [16]; at 11.0 µM -3% | [16]; at 33.0 µM 0% | [16]; at 100.0 µM 14%
active: [11]; [18] 83% | [11]; at 50.0 µM 86.6% | [11]; at 100.0 µM 79%

CCCCN(CCCC)CCC(O)c1cc2c(Cl)cc(Cl)cc2c2cc(C(F)(F)F)ccc12 (stereo unspecified)
inactive: [1]; at 1.2 µM 1% | [1]; at 3.7 µM 11% | [2]; at 1.2 µM -2% | [2]; at 3.7 µM 0% | [3]; at 1.2 µM 8% | [3]; at 3.7 µM 19% | [4]; at 1.2 µM 27% | [4]; at 3.7 µM 30% | [5]; at 1.2 µM 24% | [5]; at 3.7 µM 16% | [5]; [17] 41% | [6]; at 1.2 µM 10% | [6]; at 3.7 µM 8%
active: [1]; at 11.0 µM 99% | [1]; at 33.0 µM 98% | [1]; at 100.0 µM 96% | [2]; at 11.0 µM 93% | [2]; at 33.0 µM 98% | [2]; at 100.0 µM 96% | [3]; at 11.0 µM 80% | [3]; at 33.0 µM 98% | [3]; at 100.0 µM 93% | [4]; at 11.0 µM 99% | [4]; at 33.0 µM 99% | [4]; at 100.0 µM 97% | [5]; at 11.0 µM 98% | [5]; at 33.0 µM 98% | [5]; [18] 98% | [5]; at 50.0 µM 87.5% | [5]; at 100.0 µM 95%
